Records with an inconclusive call do not appear. Activity calls are given as the source filed them. Cut-off read from the data, not from the text of the source, unless noted: active = percent of DMSO control GFP below about 86%; inactive = the rest, inconclusive results apart.
Experiments:
[1] = rapamycin-like changes in RPL19A-GFP expression – cell-based, S. cerevisiae, multiplex flow cytometry, primary screen (AID 1862);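 note: lower values mimic rapamycin by blocking the RPL19A rise seen in DMSO cells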; conditions: S. cerevisiae RPL19A-GFP strain, flow cytometry fluorescence, 3 h; at 10 µM; stronger effect = lower value
[2] = TOR pathway GLN3 branch reporter MEP2-GFP changes – S. cerevisiae, multiplex flow cytometry, primary screen (AID 1867;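 active = GFP response, as percent of the DMSO control, above the screen-wide mean plus 3 SD, about 139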;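 note: median GFP channel fluorescence of barcode-gated MEP2-GFP cells measured by flow cytometry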); conditions: S. cerevisiae MEP2-GFP strain, 3 h, at 10 µM, stronger effect = higher value, 100% means same as DMSO wells
[3] = TOR pathway RTG branch CIT2 reporter changes – S. cerevisiae, GFP fusion, multiplex flow cytometry, primary screen (AID 1870;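 active = percent response above a set limit, the screen-wide mean plus 3 SD, cut at about 130% in these data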;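 note: barcoded CIT2-GFP strain pooled with four other GFP strains with rapamycin as positive control; median GFP fluorescence per well over plate mean of DMSO wells so 100% = DMSO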); conditions: S. cerevisiae CIT2-GFP expression, 3 h, at 10 µM, stronger effect = higher value
[4] = TOR pathway LAP4-GFP level changes – S. cerevisiae, multiplex flow cytometry, primary screen (AID 1873;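 active = GFP signal, as percent of the solvent control, above the screen mean plus 3 SD, about 149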); conditions: S. cerevisiae LAP4-GFP expression, 3 h, at 10 µM, stronger effect = higher value
[5] = yeast AGP1-GFP level changes, GLN3 branch – cell-based, multiplex flow cytometry, S. cerevisiae, primary screen (AID 1887;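 active = GFP signal above the screen-wide mean plus 3 SD, that is over about 124.5% of the solvent control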;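 note: AGP1-GFP fusion strain of S. cerevisiae within a five-strain barcoded multiplex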); conditions: 3 h, at 10 µM, stronger effect = higher value
[6] = reduced mouse 2C T cell binding to pMHC/ICAM-1 vesicles – MLPCN validation set, flow cytometry, LFA-1/ICAM-1 modulator project, pilot screen (AID 2523;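 active = response below a set limit, under 55% cells CD8-positive and vesicle-bound, and CD8 cells' 90th-percentile brightness under 279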;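 for vesicle binding response: mean PE anti-B7-1 fluorescence of CD8+ cells relative to row control; 100% = QL9-loaded vesicles with DMSO vehicle in the same plate row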); conditions: 2C mouse CD8+ T cells, at 7 µM, stronger effect = lower value; double positive events: measured here: CD8+/vesicle+ event percentage
[7] = target: Integrin beta-1 (Homo sapiens) + Integrin alpha-4 (Homo sapiens) (UniProt P13612+P05556); test: alpha4beta1 integrin LIBS antibody binding reduction – U937 cells, HUTS-21 mAb, flow cytometry, validation set, VLA-4 allosteric modulator project, pilot screen (AID 2674;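 active = inhibition above 50%, about 3 SD of the validation set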;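 note: antibody binding induced by the VLA-4 ligand LDV present at three times its Kd; 0% = LDV ligand with antibody and no compound and 100% = antibody without LDV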); conditions: HUTS-21 LIBS mAb binding, at 6.7 µM, stronger effect = higher value, binding induced by LDV ligand
[8] = calorie-restriction mimetic ROS inhibitors, yeast – validation compound set, pilot screen (AID 2706;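 active = superoxide response below 65% of plate, a cut near 3 SD across the whole screen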;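 note: yeast exposed to compound for one week at 30 degrees C before staining; 100% = mean of all compound wells on the same plate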); conditions: S. cerevisiae aging, superoxide DHE fluorescence; at 10 µM, stronger effect = lower value
[9] = target: Beta-adrenergic receptor kinase 1 (Homo sapiens) (UniProt P25098); test: GRK2 binders displacing RNA aptamer, biochemical, validation, human GRK2, bead flow cytometry (AID 488806;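 active = aptamer binding inhibition above 30%, about 3 SD of noise from non-fluorescent compounds; inactive = inhibition at or below 30%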); conditions: bead-bound GRK2, FAM-aptamer displacement, at 10 µM, stronger effect = higher value
[10] = target: AP-2 complex subunit beta (Homo sapiens) (UniProt P63010); test: beta-arrestin/AP2 interaction blockers – biochemical, validation set, GST-AP2 beads, flow cytometry, pilot screen (AID 504541;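 active = inhibition above 54%, about 3 SD of non-fluorescent compounds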;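 note: AP2 carries R879A mutation and is captured from E. coli lysate; bead-bound FITC arrestin peptide fluorescence measuring arrestin peptide binding to AP2; 0% = DMSO wells and 100% = excess unlabeled arrestin peptide control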); conditions: FITC arrestin peptide, at 10 µM, stronger effect = higher value, AP2 beta2 appendage fragment, R879A mutant
[11] = cytosolic pH regulators acting via V-ATPase – S. cerevisiae, pHLuorin, HTS validation (AID 504600; in the data active = response above about 15%;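 note: plate controls were DMSO for no effect and reference compound for full effect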); conditions: V-ATPase proton transport, at 10 µM, stronger effect = higher value
[12] = tested on: anti-desmoglein-3 scFv antibody binding to human DSG3; test: blockers of pathogenic pemphigus antibody–desmoglein-3 binding – biochemical, validation compound set, bead-based, flow cytometry, pilot screen (AID 588368;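 active = binding below the plate cutoff, the plate median minus 3 SD, with a reading above zero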;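 note: signal is the median channel fluorescence of bead-bound GFP antibody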); conditions: Protein G beads, DSG3-Fc, scFv-GFP binding, at 10 µM, stronger effect = lower value
[13] = Nile Red efflux blockade in pump-expressing yeast – validation compound set, multiplex, phenotypic, pilot screen (AID 588506;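 active = efflux inhibition above 0.42, the validation set average plus 4 SD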;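 note: Nile Red retained in cells so higher fluorescence means more efflux inhibition; 0 = negative control wells and 1 = enniatin B 25 µM full block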); conditions: S. cerevisiae pump-expressing triplex, Nile Red efflux flow cytometry; at 10 µM; stronger effect = higher value; the pumps come from Candida albicans
[14] = target: ATP-binding cassette sub-family B member 6 (Homo sapiens) (UniProt Q9NP58); test: blockers of ABCB6-driven porphyrin uptake – K562-ABCB6 cells, flow cytometry, validation set, pilot screen (AID 588550;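 active = inhibition above the screen-wide mean plus 3 SD, about 51%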;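 note: 0% = DMSO wells and 100% = benzethonium chloride 70 µM positive control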); conditions: K562-ABCB6 porphyrin accumulation, 1 h, at 10 µM, stronger effect = higher value
[15] = AML differentiation inducers, ER-HoxA9 marrow cells – cell-based, GFP/MAC1 double positive, flow cytometry, validation set, primary screen (AID 588685;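 active = differentiation response of at least 50%, scaled between solvent and reference control, from cells with both markers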;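 note: compound exposure lasts four days before antibody staining and flow analysis; 0% = DMSO wells and 100% = 5 µM fulvestrant positive control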); conditions: stronger effect = higher value, normalized: vehicle 0, fulvestrant 100

AP-2 complex subunit beta (Homo sapiens), sequence (P63010 whole entry, looked up, the tested form may be a part, one chain of several): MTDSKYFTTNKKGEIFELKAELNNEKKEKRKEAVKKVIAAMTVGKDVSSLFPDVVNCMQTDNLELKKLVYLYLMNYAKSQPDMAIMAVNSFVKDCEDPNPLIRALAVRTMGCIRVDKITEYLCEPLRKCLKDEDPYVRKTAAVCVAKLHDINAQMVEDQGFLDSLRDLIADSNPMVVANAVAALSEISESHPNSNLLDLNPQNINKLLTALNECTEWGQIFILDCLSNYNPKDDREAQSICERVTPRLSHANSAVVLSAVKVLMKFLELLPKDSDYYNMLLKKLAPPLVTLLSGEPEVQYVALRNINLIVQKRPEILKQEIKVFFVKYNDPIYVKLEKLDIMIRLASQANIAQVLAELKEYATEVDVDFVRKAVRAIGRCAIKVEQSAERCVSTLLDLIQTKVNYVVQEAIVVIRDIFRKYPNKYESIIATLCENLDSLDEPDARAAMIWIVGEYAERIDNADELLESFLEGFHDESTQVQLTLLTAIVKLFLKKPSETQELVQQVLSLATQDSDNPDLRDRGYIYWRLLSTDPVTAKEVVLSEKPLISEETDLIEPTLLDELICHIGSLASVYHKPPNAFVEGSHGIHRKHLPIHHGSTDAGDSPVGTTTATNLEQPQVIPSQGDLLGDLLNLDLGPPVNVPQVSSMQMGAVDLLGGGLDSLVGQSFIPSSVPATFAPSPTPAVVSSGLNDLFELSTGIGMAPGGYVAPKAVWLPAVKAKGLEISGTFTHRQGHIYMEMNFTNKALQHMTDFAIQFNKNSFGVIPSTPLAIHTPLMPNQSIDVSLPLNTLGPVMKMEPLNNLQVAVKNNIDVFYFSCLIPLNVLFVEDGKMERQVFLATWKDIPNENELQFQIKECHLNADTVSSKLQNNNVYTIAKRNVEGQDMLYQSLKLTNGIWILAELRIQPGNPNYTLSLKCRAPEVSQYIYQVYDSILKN
Beta-adrenergic receptor kinase 1 (Homo sapiens), sequence (P25098 whole entry, looked up): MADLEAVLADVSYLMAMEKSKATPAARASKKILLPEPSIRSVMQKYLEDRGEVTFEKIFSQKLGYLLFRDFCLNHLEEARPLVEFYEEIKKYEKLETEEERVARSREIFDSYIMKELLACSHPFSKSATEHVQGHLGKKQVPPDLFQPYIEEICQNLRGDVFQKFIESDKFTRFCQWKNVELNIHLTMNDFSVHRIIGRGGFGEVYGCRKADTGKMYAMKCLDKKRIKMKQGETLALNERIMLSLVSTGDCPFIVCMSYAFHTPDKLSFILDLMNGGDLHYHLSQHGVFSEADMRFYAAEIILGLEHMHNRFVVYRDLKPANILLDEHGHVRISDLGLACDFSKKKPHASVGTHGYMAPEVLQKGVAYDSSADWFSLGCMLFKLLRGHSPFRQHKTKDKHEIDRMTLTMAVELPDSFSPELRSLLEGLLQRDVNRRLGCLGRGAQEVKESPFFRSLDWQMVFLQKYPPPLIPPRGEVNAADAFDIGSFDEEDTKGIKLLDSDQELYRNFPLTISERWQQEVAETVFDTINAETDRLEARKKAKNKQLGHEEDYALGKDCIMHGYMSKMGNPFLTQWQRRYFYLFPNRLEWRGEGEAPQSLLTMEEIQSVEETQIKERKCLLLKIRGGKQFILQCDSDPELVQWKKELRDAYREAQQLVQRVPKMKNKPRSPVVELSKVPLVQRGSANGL
ATP-binding cassette sub-family B member 6 (Homo sapiens), sequence (Q9NP58 whole entry, looked up): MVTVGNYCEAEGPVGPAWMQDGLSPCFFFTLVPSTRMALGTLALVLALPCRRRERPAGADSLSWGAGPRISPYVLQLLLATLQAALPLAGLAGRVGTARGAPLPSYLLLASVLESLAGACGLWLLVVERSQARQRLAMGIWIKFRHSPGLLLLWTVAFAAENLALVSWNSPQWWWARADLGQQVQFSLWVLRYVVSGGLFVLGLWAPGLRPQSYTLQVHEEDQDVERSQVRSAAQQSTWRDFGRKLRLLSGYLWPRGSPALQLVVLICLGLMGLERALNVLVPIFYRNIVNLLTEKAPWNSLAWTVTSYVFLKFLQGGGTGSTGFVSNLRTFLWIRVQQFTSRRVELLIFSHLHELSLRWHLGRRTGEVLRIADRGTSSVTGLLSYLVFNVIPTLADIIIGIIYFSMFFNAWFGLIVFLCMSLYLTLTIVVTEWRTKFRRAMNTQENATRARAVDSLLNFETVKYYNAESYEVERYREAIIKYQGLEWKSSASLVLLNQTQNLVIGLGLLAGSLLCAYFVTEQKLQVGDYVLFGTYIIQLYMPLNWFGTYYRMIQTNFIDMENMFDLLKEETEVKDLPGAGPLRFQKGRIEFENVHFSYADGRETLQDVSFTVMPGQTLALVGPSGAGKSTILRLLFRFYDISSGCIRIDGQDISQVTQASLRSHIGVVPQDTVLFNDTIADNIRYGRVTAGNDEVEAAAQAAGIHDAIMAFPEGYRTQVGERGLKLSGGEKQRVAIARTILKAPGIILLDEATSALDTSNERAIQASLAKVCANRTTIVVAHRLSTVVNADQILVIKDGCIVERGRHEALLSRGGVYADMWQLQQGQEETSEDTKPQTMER
Integrin beta-1 (Homo sapiens) + Integrin alpha-4 (Homo sapiens), sequence (P05556 whole entry, looked up): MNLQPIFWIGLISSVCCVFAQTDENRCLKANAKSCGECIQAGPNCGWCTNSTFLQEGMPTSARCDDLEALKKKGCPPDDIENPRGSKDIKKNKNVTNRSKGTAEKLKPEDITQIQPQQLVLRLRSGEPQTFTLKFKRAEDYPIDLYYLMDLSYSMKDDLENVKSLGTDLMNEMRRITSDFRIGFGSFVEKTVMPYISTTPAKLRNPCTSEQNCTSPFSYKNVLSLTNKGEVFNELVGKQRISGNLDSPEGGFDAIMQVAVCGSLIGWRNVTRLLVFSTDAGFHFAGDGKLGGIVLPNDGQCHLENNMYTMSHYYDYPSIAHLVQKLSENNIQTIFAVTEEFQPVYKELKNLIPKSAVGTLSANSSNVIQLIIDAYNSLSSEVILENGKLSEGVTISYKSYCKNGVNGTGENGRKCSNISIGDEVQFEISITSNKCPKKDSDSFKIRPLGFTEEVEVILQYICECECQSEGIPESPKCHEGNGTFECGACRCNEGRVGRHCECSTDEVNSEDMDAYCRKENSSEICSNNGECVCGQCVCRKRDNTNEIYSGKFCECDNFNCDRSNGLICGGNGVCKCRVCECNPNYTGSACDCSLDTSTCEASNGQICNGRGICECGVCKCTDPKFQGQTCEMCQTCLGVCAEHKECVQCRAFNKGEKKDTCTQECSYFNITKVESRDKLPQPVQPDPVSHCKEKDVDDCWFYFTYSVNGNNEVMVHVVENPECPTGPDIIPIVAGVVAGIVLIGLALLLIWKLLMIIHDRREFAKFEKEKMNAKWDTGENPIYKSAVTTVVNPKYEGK
Integrin beta-1 (Homo sapiens) + Integrin alpha-4 (Homo sapiens), sequence (P13612 whole entry, looked up): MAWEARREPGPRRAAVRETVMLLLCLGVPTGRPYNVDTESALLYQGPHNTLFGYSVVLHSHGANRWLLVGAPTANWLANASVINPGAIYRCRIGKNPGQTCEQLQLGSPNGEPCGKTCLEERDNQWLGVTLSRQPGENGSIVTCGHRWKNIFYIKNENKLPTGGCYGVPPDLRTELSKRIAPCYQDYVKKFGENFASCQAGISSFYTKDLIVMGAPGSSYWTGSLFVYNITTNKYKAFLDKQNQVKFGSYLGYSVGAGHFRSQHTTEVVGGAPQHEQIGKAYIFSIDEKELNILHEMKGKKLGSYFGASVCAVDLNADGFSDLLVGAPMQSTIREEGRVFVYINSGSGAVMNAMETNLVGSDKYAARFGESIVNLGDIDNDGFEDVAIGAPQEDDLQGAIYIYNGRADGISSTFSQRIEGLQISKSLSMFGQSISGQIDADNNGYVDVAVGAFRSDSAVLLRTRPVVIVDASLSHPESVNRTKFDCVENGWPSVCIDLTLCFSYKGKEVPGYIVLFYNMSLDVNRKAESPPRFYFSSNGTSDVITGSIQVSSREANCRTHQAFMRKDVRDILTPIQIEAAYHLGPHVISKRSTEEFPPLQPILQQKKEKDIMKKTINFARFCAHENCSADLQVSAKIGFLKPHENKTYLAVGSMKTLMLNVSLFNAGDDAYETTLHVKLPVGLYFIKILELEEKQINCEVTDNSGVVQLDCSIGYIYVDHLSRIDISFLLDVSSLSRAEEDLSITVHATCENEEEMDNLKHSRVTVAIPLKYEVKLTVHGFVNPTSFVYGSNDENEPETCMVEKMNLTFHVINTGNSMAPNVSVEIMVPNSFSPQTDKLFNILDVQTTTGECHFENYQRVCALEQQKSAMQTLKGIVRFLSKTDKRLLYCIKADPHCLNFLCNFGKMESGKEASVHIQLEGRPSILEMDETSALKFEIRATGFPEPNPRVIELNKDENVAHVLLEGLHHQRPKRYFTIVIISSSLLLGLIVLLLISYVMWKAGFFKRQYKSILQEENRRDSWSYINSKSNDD

CC1=CC(C)(C)N2C(=O)C3(NCCc4c3[nH]c3ccccc43)c3cc(C)cc1c32 (centres undefined)
63%: double positive events [6]
inactive: percent of DMSO control GFP [1] 103% | GFP response vs DMSO [2] 98.9% | percent response of DMSO control [3] 99.8% | GFP response vs DMSO [4] 82.3% | GFP response, % of DMSO [5] 93.6% | vesicle binding response [6] 162% | inhibition [7] 22.1% | superoxide response (% of plate) [8] 97.3% | aptamer binding inhibition [9] -3% | inhibition [10] -4.18% | response [11] 3.88% | binding (% of control) [12] 104% | efflux inhibition (fraction of control) [13] 0.41 | inhibition [14] 4% | differentiation response [15] -5.05%

C=CCc1cccc2cc(C(=O)Nc3ccc(CC(=O)O)cc3)c(=O)oc12
63.1%: double positive events [6]
inactive: percent of DMSO control GFP [1] 98.6% | GFP response vs DMSO [2] 106% | percent response of DMSO control [3] 94.9% | GFP response vs DMSO [4] 100% | GFP response, % of DMSO [5] 97.8% | vesicle binding response [6] 207% | inhibition [7] -2.11% | superoxide response (% of plate) [8] 141% | aptamer binding inhibition [9] 2% | inhibition [10] 28.6% | response [11] -3.63% | binding (% of control) [12] 100% | efflux inhibition (fraction of control) [13] 0.1 | inhibition [14] 5% | differentiation response [15] 7.87%

C[C@H](CS)C(=O)N1CCC[C@H]1C(=O)O
inactive: percent of DMSO control GFP [1] 106% | GFP response vs DMSO [2] 98.9% | percent response of DMSO control [3] 109% | GFP response vs DMSO [4] 96.4% | GFP response, % of DMSO [5] 102% | vesicle binding response [6] 186% | inhibition [7] -2.11% | superoxide response (% of plate) [8] 97.4% | aptamer binding inhibition [9] 0% | inhibition [10] -2.44% | response [11] -1.86% | binding (% of control) [12] 96.7% | efflux inhibition (fraction of control) [13] -0.16 | inhibition [14] 8% | differentiation response [15] -29.3%
58.6%: double positive events [6]

CC(C)Oc1ccc(C(CC(=O)O)c2ccc(F)cc2)cc1 (centres undefined)
62.7%: double positive events [6]
inactive: percent of DMSO control GFP [1] 102% | GFP response vs DMSO [2] 108% | percent response of DMSO control [3] 92% | GFP response vs DMSO [4] 113% | GFP response, % of DMSO [5] 90.4% | vesicle binding response [6] 164% | inhibition [7] 9.09% | superoxide response (% of plate) [8] 105% | aptamer binding inhibition [9] 5% | inhibition [10] -6.35% | response [11] 3.61% | binding (% of control) [12] 96.7% | efflux inhibition (fraction of control) [13] 0.18 | inhibition [14] 5% | differentiation response [15] -18%

CCCCNc1cc(C(=O)O)cc(S(N)(=O)=O)c1Oc1ccccc1
inactive: percent of DMSO control GFP [1] 102% | GFP response vs DMSO [2] 103% | percent response of DMSO control [3] 97.9% | GFP response vs DMSO [4] 89.3% | GFP response, % of DMSO [5] 102% | vesicle binding response [6] 179% | inhibition [7] 16.6% | superoxide response (% of plate) [8] 96.1% | aptamer binding inhibition [9] 6% | inhibition [10] 1.29% | response [11] 10.1% | binding (% of control) [12] 99.5% | efflux inhibition (fraction of control) [13] 0.06 | inhibition [14] 11% | differentiation response [15] -9.89%
52.3%: double positive events [6]

COc1ccc(CNC(=O)C2CCN(C(=O)[C@@H](CC(C)C)NC(=O)OC(C)(C)C)CC2)cc1
inactive: percent of DMSO control GFP [1] 98.3% | GFP response vs DMSO [2] 90.8% | percent response of DMSO control [3] 98.8% | GFP response vs DMSO [4] 92.3% | GFP response, % of DMSO [5] 92.7% | vesicle binding response [6] 326% | inhibition [7] 14.7% | superoxide response (% of plate) [8] 98.6% | aptamer binding inhibition [9] 1% | inhibition [10] -7.96% | response [11] -2.19% | binding (% of control) [12] 98.7% | efflux inhibition (fraction of control) [13] -0.09 | inhibition [14] 8% | differentiation response [15] 3.03%
63.6%: double positive events [6]

Cc1nc(C(=O)Nc2ccccc2Cl)cc2c1[nH]c1ccccc12
53.9%: double positive events [6]
inactive: percent of DMSO control GFP [1] 99.6% | GFP response vs DMSO [2] 108% | percent response of DMSO control [3] 106% | GFP response vs DMSO [4] 100% | GFP response, % of DMSO [5] 98.2% | vesicle binding response [6] 172% | inhibition [7] -1.17% | superoxide response (% of plate) [8] 111% | aptamer binding inhibition [9] 1% | inhibition [10] -0.33% | response [11] 2.14% | binding (% of control) [12] 95.4% | efflux inhibition (fraction of control) [13] 0.14 | inhibition [14] 11% | differentiation response [15] -9.89%

COc1cc(OC)cc(C(=O)N[C@@H](CCSC)c2nc3ccccc3[nH]2)c1
49.2%: double positive events [6]
inactive: percent of DMSO control GFP [1] 98% | GFP response vs DMSO [2] 88.7% | percent response of DMSO control [3] 105% | GFP response vs DMSO [4] 91.3% | GFP response, % of DMSO [5] 96.4% | vesicle binding response [6] 158% | inhibition [7] -13.3% | superoxide response (% of plate) [8] 98.5% | aptamer binding inhibition [9] 1% | inhibition [10] -7.65% | response [11] 0.15% | binding (% of control) [12] 99.3% | efflux inhibition (fraction of control) [13] -0.12 | inhibition [14] 3% | differentiation response [15] -8.27%

CC(=O)Oc1ccc2occ(/C=N/c3cc(=O)[nH]c(=S)[nH]3)c(=O)c2c1
inactive: percent of DMSO control GFP [1] 98% | GFP response vs DMSO [2] 102% | percent response of DMSO control [3] 96.9% | GFP response vs DMSO [4] 91.3% | GFP response, % of DMSO [5] 98.5% | vesicle binding response [6] 181% | inhibition [7] 7.22% | superoxide response (% of plate) [8] 90.5% | aptamer binding inhibition [9] 1% | inhibition [10] 25.5% | response [11] -8.27% | binding (% of control) [12] 103% | efflux inhibition (fraction of control) [13] 0.33 | inhibition [14] 10% | differentiation response [15] 40.2%
66.1%: double positive events [6]

Reference: PubChem BioAssay
